# Reference: PubChem BioAssay (Tox21)
# Results filed as inconclusive are left out. Where a call stands in place of a potency, no number is given. Unmarked numbers belong to inactive results. The source made the active and inactive calls. Calls follow the shape of the dose curve; as a rule, active = well fitted curve in the direction sought with a large enough effect in the repeat runs; inconclusive = weak or mixed curves; inactive = no such curve, though single readings can be large; an effect the other way counts as inactive or inconclusive.
# Legend:
# [1] = target: Cytochrome P450 2D6 (Homo sapiens) (UniProt P10635); test: Cytochrome P450 Family 2 Subfamily D Member 6 (CYP2D6) small molecule antagonists: luciferase reporter qHTS assay (AID 1671196); also: nearly all actives have a fitted effect of over 50% in size; as to activity change, negative = inhibition: series mostly up to about 120 µM
# Sequence of Cytochrome P450 2D6 (Homo sapiens) (P10635 whole entry, looked up): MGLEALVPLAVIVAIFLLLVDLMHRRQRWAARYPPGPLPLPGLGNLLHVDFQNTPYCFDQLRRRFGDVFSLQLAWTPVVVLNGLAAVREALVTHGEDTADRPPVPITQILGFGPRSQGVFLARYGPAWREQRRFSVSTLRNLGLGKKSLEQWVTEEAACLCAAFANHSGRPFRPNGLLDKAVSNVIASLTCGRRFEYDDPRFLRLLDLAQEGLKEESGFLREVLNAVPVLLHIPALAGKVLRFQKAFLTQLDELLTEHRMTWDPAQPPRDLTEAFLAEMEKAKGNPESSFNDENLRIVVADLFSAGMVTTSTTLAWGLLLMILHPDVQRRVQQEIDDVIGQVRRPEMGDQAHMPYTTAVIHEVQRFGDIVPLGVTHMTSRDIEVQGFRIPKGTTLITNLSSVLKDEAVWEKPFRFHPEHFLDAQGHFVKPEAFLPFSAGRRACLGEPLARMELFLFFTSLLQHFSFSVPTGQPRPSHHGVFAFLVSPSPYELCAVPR
# Outline: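 Room-temperature luminescent CYP2D6 activity assay: compound preincubated 10 min with enzyme–substrate mix, NADPH-initiated reaction 1 h, detection reagent 20 min before reading.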
# [2] = target: Cytochrome P450 2C9 (Homo sapiens) (UniProt P11712); test: Cytochrome P450 Family 2 Subfamily C Member 9 (CYP2C9) small molecule antagonists: luciferase reporter qHTS assay (AID 1671198); also: nearly all actives have a fitted effect of over 50% in size; as to activity change, negative = inhibition: series mostly up to about 120 µM
# Sequence of Cytochrome P450 2C9 (Homo sapiens) (P11712 whole entry, looked up): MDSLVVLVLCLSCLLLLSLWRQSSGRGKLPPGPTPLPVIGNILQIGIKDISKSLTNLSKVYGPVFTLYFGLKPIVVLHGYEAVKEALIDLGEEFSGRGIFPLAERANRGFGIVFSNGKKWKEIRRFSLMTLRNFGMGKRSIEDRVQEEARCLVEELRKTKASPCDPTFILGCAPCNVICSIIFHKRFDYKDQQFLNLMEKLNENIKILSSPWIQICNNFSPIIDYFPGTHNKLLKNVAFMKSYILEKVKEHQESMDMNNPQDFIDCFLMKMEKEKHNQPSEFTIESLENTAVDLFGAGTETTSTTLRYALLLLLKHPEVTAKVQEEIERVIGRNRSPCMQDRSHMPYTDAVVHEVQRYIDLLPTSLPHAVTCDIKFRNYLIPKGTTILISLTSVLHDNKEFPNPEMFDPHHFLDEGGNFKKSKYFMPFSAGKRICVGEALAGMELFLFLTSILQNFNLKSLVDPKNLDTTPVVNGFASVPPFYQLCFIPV
# Outline: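 Enzyme-substrate mix preincubated with compound 10 min at room temperature; reaction started with NADPH regeneration solution, 1 h 37C. Luminescent luciferin product read after 20 min detection reagent.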
# [3] = target: Cytochrome P450 1A2 (Homo sapiens) (UniProt P05177); test: Cytochrome P450 Family 1 Subfamily A Member 2 (CYP1A2) small molecule antagonists: luciferase reporter qHTS assay (AID 1671199); also: nearly all actives have a fitted effect of over 50% in size; as to activity change, negative = inhibition: series mostly up to about 120 µM
# Sequence of Cytochrome P450 1A2 (Homo sapiens) (P05177 whole entry, looked up): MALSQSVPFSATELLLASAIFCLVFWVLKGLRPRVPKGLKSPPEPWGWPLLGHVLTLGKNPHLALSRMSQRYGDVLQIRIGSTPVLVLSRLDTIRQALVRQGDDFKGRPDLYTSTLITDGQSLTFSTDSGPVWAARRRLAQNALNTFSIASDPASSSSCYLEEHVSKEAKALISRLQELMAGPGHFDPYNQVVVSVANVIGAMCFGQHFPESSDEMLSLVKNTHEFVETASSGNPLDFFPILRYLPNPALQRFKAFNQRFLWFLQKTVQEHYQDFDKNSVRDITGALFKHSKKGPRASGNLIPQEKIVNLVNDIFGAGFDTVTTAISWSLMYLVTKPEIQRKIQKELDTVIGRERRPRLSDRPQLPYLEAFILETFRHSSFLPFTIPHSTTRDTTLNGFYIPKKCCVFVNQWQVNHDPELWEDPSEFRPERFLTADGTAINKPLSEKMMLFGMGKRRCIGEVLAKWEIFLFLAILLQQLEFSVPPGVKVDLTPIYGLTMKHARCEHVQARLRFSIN
# Outline: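 Room-temperature CYP1A2 reaction with proluciferin substrate: compounds added from DMSO, 10 min preincubation, NADPH regeneration for 1 h. Luciferin detection reagent then added; luminescence recorded as RLU.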
# [4] = target: Voltage-gated inwardly rectifying potassium channel KCNH2 (Homo sapiens) (UniProt Q12809); test: Human Ether-a-go-go-Related Gene (hERG) channel small molecule antagonists: fluorescence cell-based qHTS assay (AID 1671200); also: nearly all actives have a fitted effect of over 50% in size;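 as to activity change, negative = inhibition: hERG-expressing U2OS cells given a thallium stimulus after FluxOR II dye loading; series mostly up to about 77 µM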
# Sequence of Voltage-gated inwardly rectifying potassium channel KCNH2 (Homo sapiens) (Q12809 whole entry, looked up): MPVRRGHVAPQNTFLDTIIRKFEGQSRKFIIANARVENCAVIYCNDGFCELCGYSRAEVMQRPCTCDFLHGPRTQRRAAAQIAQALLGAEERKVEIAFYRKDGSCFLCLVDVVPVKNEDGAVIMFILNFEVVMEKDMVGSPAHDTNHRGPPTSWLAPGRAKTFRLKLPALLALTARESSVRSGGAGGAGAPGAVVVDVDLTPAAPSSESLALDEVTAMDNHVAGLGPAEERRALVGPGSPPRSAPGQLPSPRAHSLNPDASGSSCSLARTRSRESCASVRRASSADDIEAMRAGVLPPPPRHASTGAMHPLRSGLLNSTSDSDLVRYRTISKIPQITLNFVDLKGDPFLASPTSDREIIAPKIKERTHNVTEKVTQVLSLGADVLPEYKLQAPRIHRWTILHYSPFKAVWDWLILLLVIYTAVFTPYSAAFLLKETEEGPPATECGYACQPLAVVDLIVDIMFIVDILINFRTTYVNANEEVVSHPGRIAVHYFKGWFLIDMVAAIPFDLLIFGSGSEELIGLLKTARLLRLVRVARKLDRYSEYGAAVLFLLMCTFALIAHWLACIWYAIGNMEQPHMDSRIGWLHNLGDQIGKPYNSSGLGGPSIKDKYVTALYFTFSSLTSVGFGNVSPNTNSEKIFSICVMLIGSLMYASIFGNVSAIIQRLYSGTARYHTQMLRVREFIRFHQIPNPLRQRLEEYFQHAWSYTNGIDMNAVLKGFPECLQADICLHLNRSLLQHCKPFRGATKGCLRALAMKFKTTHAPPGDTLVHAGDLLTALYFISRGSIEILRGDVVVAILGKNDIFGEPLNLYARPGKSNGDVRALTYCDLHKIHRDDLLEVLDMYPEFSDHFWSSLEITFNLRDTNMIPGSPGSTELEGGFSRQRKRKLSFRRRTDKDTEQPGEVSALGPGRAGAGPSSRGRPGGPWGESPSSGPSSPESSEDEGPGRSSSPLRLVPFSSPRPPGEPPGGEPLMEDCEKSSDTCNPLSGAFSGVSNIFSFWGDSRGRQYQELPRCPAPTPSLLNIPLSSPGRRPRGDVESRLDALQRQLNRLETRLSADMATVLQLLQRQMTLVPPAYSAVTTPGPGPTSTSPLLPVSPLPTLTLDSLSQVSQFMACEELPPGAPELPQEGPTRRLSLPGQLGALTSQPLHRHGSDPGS
# Outline: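 Quantitative HTS in hERG-U2OS cells: thallium entry through the channel reports activity, read as continuous 480/540 nm fluorescence over 2 min after stimulus addition.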
# [5] = target: Cytochrome P450 3A4 (Homo sapiens) (UniProt P08684); test: Cytochrome P450 Family 3 Subfamily A Member 4 (CYP3A4) small molecule antagonists: luciferase reporter qHTS assay (AID 1671201); also: nearly all actives have a fitted effect of over 50% in size; as to activity change, negative = inhibition: series mostly up to about 120 µM
# Sequence of Cytochrome P450 3A4 (Homo sapiens) (P08684 whole entry, looked up): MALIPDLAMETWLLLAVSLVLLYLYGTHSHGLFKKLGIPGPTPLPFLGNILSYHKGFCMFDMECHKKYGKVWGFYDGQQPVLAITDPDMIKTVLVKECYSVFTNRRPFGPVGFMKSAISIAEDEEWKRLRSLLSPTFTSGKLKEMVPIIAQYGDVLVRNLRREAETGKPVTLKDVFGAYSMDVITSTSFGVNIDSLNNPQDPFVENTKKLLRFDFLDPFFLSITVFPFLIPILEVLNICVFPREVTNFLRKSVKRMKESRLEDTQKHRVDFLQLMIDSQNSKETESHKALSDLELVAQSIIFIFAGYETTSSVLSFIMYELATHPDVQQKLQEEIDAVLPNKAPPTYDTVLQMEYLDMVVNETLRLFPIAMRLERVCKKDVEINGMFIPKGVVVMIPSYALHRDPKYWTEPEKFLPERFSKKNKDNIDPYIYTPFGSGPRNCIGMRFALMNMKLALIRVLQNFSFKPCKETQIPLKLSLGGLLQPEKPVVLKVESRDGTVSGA
# Outline: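 Inhibition of CYP3A4 is measured as loss of light: the enzyme converts a proluciferin substrate to luciferin, detected luminescently. Reaction ran 1 h at room temperature with NADPH regeneration after a 10 min compound preincubation.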
# [6] = target: Cytochrome P450 2C19 (Homo sapiens) (UniProt P33261); test: Cytochrome P450 Family 2 Subfamily C Member 19 (CYP2C19) small molecule antagonists: luciferase reporter qHTS assay (AID 1671197); also: nearly all actives have a fitted effect of over 65% in size; as to activity change, negative = inhibition: series mostly up to about 120 µM
# Sequence of Cytochrome P450 2C19 (Homo sapiens) (P33261 whole entry, looked up): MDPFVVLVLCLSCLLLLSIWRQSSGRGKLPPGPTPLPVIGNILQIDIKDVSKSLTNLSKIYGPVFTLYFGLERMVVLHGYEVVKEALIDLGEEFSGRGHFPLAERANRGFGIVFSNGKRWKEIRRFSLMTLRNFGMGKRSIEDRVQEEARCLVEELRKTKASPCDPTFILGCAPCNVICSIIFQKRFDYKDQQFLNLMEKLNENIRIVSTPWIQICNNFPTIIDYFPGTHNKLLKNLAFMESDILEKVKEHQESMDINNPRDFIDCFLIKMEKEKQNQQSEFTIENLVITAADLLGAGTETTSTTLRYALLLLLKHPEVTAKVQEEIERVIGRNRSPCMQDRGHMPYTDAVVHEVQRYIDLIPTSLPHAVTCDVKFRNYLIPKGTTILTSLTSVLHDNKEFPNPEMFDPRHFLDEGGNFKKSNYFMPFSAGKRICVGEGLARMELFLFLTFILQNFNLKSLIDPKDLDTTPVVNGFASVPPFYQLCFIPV
# Outline: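 P450-Glo CYP2C19 screening system; proluciferin substrate; DMSO compound stocks; 10 min RT preincubation; NADPH regeneration, 1 h at 37C; luciferin detection reagent, 20 min RT; luminescence as RLU.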
# Potency is read from the fitted curve at half-maximal effect.
compound,measurement,setting,value
Nc1[nH]c(=O)ncc1F,Potency,[1],inactive
same,Potency,[2],inactive
same,Potency,[3],inactive
same,Potency,[4],inactive
same,Potency,[5],inactive
O=C1CC2(CCCC2)CC(=O)N1,Potency,[1],inactive
same,Potency,[2],inactive
same,Potency,[3],inactive
same,Potency,[4],inactive
same,Potency,[5],inactive
C/C=C1\C(=O)C[C@H]2[C@@H]3CCC4=CC(=O)CC[C@]4(C)[C@H]3CC[C@]12C,Potency,[1],inactive
same,Potency,[2],15.6 µM (active)
same,Potency,[3],inactive
O=C(O)C1CCC1,Potency,[1],inactive
same,Potency,[2],inactive
same,Potency,[3],inactive
same,Potency,[4],inactive
same,Potency,[5],inactive
C1=C\CC/C=C\CC/C=C\CC/1,Potency,[1],inactive
same,Potency,[6],inactive
same,Potency,[4],inactive
same,Potency,[5],inactive
CCCCCCOC(=O)CC(CC(=O)OCCCCCC)(OC(=O)CCC)C(=O)OCCCCCC,Potency,[1],inactive
same,Potency,[2],31.7 µM (active)
same,Potency,[3],inactive
same,Potency,[4],inactive
NS(=O)(=O)c1cc2c(cc1Cl)NC(CSCc1ccccc1)=NS2(=O)=O,Potency,[1],34.7 µM (active)
same,Potency,[2],4.9 µM (active)
same,Potency,[3],inactive
same,Potency,[4],inactive
CCN1CCCC(OC(=O)C(c2ccccc2)c2ccccc2)C1 (stereo unspecified),Potency,[1],1.38 µM (active)
same,Potency,[2],inactive
same,Potency,[3],inactive
same,Potency,[4],3.38 µM (active)
C=C(C)C(=O)OCCC(C)OC(=O)C(=C)C (stereo unspecified),Potency,[1],inactive
same,Potency,[6],inactive
same,Potency,[3],31.7 µM (active)
same,Potency,[5],inactive
C=C(C)C1CC=C(C)C(O)C1 (stereo unspecified),Potency,[1],inactive
same,Potency,[2],inactive
same,Potency,[3],40.1 µM (active)
CCCC(C)CO (stereo unspecified),Potency,[1],79.7 µM (active)
same,Potency,[2],inactive
same,Potency,[3],35.6 µM (active)
same,Potency,[4],inactive
same,Potency,[5],inactive
CCN(CC)C(=O)c1ccc(O)c(OC)c1,Potency,[1],inactive
same,Potency,[2],inactive
same,Potency,[3],inactive
same,Potency,[4],inactive
same,Potency,[5],inactive
N#CCc1ccccc1[N+](=O)[O-],Potency,[1],78.7 µM (active)
same,Potency,[6],inactive
same,Potency,[3],31.3 µM (active)
same,Potency,[4],inactive
same,Potency,[5],inactive
CC1(C)SC(C)(C)SC(C)(C)S1,Potency,[1],inactive
same,Potency,[2],inactive
same,Potency,[3],inactive
same,Potency,[4],inactive
CC1(C)OC(=O)Nc2ccc(Br)cc21,Potency,[1],inactive
same,Potency,[6],17.4 µM (active)
same,Potency,[4],inactive
Cc1ccc(Nc2ccc(O)c3c2C(=O)c2ccccc2C3=O)cc1,Potency,[1],inactive
same,Potency,[6],inactive
same,Potency,[4],inactive
same,Potency,[5],inactive
COC(=O)CCCC(=O)O,Potency,[1],inactive
same,Potency,[2],inactive
same,Potency,[3],inactive
same,Potency,[4],inactive
same,Potency,[5],inactive
C(=C(c1ccccc1)c1ccccc1)c1ccccc1,Potency,[1],inactive
same,Potency,[2],5.03 µM (active)
same,Potency,[3],35.6 µM (active)
CN(C)N=Nc1ccccc1,Potency,[1],inactive
same,Potency,[2],inactive
same,Potency,[3],inactive
same,Potency,[5],inactive
COCc1ccc(COC)cc1,Potency,[1],inactive
same,Potency,[2],inactive
same,Potency,[3],inactive
same,Potency,[4],inactive
same,Potency,[5],inactive
COc1ccc2cc(C=O)ccc2c1,Potency,[1],inactive
same,Potency,[2],17.4 µM (active)
same,Potency,[3],13.8 µM (active)
same,Potency,[5],inactive
C=C(C)C(=O)NCCC[N+](C)(C)C,Potency,[1],inactive
same,Potency,[2],inactive
same,Potency,[5],inactive
CC(C)(C)CC(C)(C)N,Potency,[1],inactive
same,Potency,[2],inactive
same,Potency,[3],30.8 µM (active)
same,Potency,[4],inactive
same,Potency,[5],inactive
CCc1cc(S(=O)(=O)O)c2cc(C(C)C)cccc1-2,Potency,[1],inactive
same,Potency,[3],inactive
same,Potency,[4],inactive
same,Potency,[5],inactive
Cn1ccc2cc3c(cc21)CCN3C(=O)Nc1cccnc1,"activity change, negative = inhibition",[1],-16.8% [at 23.6 µM]
same,Potency,[3],0.0791 µM (active)
same,"activity change, negative = inhibition",[4],2.6% [at 15.8 µM]
NS(=O)(=O)c1cc(C2(O)NC(=O)c3ccccc32)ccc1Cl (stereo unspecified),Potency,[1],inactive
same,Potency,[2],inactive
same,Potency,[4],inactive
Cc1c(F)cc2c(=O)c(C(=O)O)cn3c2c1CCC3C (stereo unspecified),Potency,[1],inactive
same,Potency,[2],inactive
same,Potency,[3],inactive
same,Potency,[5],inactive
Nc1ccc2cc(S(=O)(=O)O)ccc2c1,Potency,[1],39.9 µM (active)
same,Potency,[2],50.2 µM (active)
same,Potency,[4],inactive
same,Potency,[5],inactive
CC(C)(C)OC(=O)N1C[C@@H](F)C[C@H]1C(=O)O,Potency,[1],inactive
same,Potency,[4],inactive
same,Potency,[5],36.8 µM (active)
CCn1c(=O)c2c(nc(/C=C/c3ccc(OC)c(OC)c3)n2C)n(CC)c1=O,Potency,[1],inactive
same,Potency,[3],inactive
same,Potency,[4],inactive
Cc1cc(C)cc(OCC2CNC(=O)O2)c1 (stereo unspecified),Potency,[1],inactive
same,Potency,[2],inactive
same,Potency,[4],inactive
CCCCCCCCCCCCCCCCCCOCC(O)CO (stereo unspecified),Potency,[1],inactive
same,Potency,[2],inactive
same,Potency,[4],inactive
same,Potency,[5],inactive
C=C[Si](OC)(OC)OC,Potency,[1],inactive
same,Potency,[2],inactive
same,Potency,[3],34.2 µM (active)
same,Potency,[4],inactive
same,Potency,[5],inactive
CN(C)C(=O)Nc1ccccc1,Potency,[1],inactive
same,Potency,[2],inactive
same,Potency,[4],inactive
Nc1cc(C(Cl)=C(Cl)Cl)c(S(N)(=O)=O)cc1S(N)(=O)=O,Potency,[1],inactive
same,Potency,[3],inactive
same,Potency,[4],inactive
CCCCc1ccc2cccc(S(=O)(=O)O)c2c1,Potency,[1],inactive
same,Potency,[2],37.3 µM (active)
same,Potency,[4],inactive
same,Potency,[5],inactive
Cn1cnc2c(=O)[nH]c(N)nc21,Potency,[1],inactive
same,Potency,[2],inactive
same,Potency,[3],28.3 µM (active)
same,Potency,[4],inactive
same,Potency,[5],inactive
O=S(=O)(O)c1ccccc1O,Potency,[1],25.2 µM (active)
same,Potency,[2],inactive
same,Potency,[3],inactive
same,Potency,[5],inactive
